Positions count from the first letter of the chain named.

Holding throughout (test): PBM; 200 nM protein, PBS
What all share (details): dsDNA, one strand shown

The target of assay [1] is ALX3 (Homo sapiens, UniProt O95076 139-225, N203Q).
Assay [2] has as its target T1, NKX2-6 (Homo sapiens, UniProt A6NCS4 118-204).
T1 sequence: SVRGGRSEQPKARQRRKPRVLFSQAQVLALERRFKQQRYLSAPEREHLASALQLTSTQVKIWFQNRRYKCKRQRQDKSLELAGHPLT

The target of assay [3] is ALX3 (Homo sapiens, UniProt O95076 139-225).
The target of assay [4] is PROP1 (Homo sapiens, UniProt O75360 56-141).
The target of assay [5] is PROP1 (Homo sapiens, UniProt O75360 56-141, R99H).
In assay [6] the target is ALX3 (Homo sapiens, UniProt O95076 139-225, L168Q).
The target in assay [7] is T2, NKX2-6 (Homo sapiens, UniProt A6NCS4 118-204, F151L).
T2 sequence: T1 sequence with F34L

The target of assay [8] is ALX3 (Homo sapiens, UniProt O95076 139-225, L168V).
The target in assay [9] is PROP1 (Homo sapiens, UniProt O75360 56-141, F88S).
Assay [10] concerns the target ALX3 (Homo sapiens, UniProt O95076 139-225, N203S).
Assay [11] concerns the target HOXD13 (Homo sapiens, UniProt P35453 263-343, T313R).
Assay [12] has as its target HOXD13 (Homo sapiens, UniProt P35453 263-343).
Assay [13] concerns the target HOXD13 (Homo sapiens, UniProt P35453 263-343, T313A).
In assay [14] the target is HOXC9 (Homo sapiens, UniProt P31274 178-260, R222W).
For assay [15], the target named is HOXA2 (Homo sapiens, UniProt O43364 129-215, R185K).
Chain of HOXA2 (O43364 129-215 R185K): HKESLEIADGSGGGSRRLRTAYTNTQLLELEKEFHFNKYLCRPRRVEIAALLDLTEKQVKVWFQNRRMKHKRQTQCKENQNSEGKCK

Chain of ALX3 (Homo sapiens, UniProt O95076 139-225, L168Q) (O95076 139-225 L168Q): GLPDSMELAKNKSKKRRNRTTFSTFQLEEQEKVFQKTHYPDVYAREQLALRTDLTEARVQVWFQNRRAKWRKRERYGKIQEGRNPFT
Chain of ALX3 (Homo sapiens, UniProt O95076 139-225, L168V) (O95076 139-225 L168V): as the sequence (O95076 139-225 L168Q) above, with Q30V counted along it
Chain of ALX3 (Homo sapiens, UniProt O95076 139-225) (O95076 139-225): as the sequence (O95076 139-225 L168Q) above, with Q30L counted along it
Chain of HOXD13 (Homo sapiens, UniProt P35453 263-343, T313R) (P35453 263-343 T313R): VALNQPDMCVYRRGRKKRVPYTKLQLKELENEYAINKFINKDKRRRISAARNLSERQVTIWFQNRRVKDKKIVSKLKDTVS
Chain of HOXD13 (Homo sapiens, UniProt P35453 263-343, T313A) (P35453 263-343 T313A): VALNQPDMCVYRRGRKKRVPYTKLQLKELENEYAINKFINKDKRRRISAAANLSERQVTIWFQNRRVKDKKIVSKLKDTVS
Chain of ALX3 (Homo sapiens, UniProt O95076 139-225, N203Q) (O95076 139-225 N203Q): as the sequence (O95076 139-225 L168Q) above, with Q30L, N65Q counted along it
Chain of HOXD13 (Homo sapiens, UniProt P35453 263-343) (P35453 263-343): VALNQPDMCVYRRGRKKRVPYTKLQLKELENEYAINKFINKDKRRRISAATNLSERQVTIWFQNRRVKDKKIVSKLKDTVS
Chain of ALX3 (Homo sapiens, UniProt O95076 139-225, N203S) (O95076 139-225 N203S): as the sequence (O95076 139-225 L168Q) above, with Q30L, N65S counted along it
Chain of PROP1 (Homo sapiens, UniProt O75360 56-141) (O75360 56-141): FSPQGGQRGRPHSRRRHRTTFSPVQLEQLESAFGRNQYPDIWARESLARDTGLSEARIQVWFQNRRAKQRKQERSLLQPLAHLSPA
Chain of PROP1 (Homo sapiens, UniProt O75360 56-141, F88S) (O75360 56-141 F88S): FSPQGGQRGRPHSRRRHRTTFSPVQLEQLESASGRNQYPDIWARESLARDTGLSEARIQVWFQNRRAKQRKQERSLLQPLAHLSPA
Chain of PROP1 (Homo sapiens, UniProt O75360 56-141, R99H) (O75360 56-141 R99H): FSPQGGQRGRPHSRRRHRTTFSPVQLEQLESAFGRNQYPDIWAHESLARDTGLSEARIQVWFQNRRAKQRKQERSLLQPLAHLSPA
Chain of HOXC9 (P31274 178-260 R222W): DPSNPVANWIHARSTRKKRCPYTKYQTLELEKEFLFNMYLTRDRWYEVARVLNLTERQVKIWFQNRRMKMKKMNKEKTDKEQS

Turning to CGGCCCAG, the binding signal in [1] was 7.75 upbm affinity estimate (log intensity, higher = more binding, comparable within an allelic series); in assay [2], 8.83 upbm affinity estimate (log intensity, higher = more binding, comparable within an allelic series); in [3], 7.72 upbm affinity estimate (log intensity, higher = more binding, comparable within an allelic series); in [4], 6.51 upbm affinity estimate (log intensity, higher = more binding, comparable within an allelic series); in assay [5] it was 6.59 upbm affinity estimate (log intensity, higher = more binding, comparable within an allelic series); in assay [6], 7.67 upbm affinity estimate (log intensity, higher = more binding, comparable within an allelic series). Moreover, the binding signal in [7] was 9.1 upbm affinity estimate (log intensity, higher = more binding, comparable within an allelic series); in [8] it was 7.67 upbm affinity estimate (log intensity, higher = more binding, comparable within an allelic series); in [9], 6.34 upbm affinity estimate (log intensity, higher = more binding, comparable within an allelic series); in [10], 7.74 upbm affinity estimate (log intensity, higher = more binding, comparable within an allelic series).
As to AATTGTCC, the binding signal in [1] is 8.15 upbm affinity estimate (log intensity, higher = more binding, comparable within an allelic series); in assay [2] it was 11.4 upbm affinity estimate (log intensity, higher = more binding, comparable within an allelic series); in [3] it was 10.1 upbm affinity estimate (log intensity, higher = more binding, comparable within an allelic series); in [7], 9.84 upbm affinity estimate (log intensity, higher = more binding, comparable within an allelic series); in assay [10] it was 8.23 upbm affinity estimate (log intensity, higher = more binding, comparable within an allelic series).
As for ATTTACGG, the binding signal in assay [1] was 8.3 upbm affinity estimate (log intensity, higher = more binding, comparable within an allelic series); in assay [3], 10.1 upbm affinity estimate (log intensity, higher = more binding, comparable within an allelic series).
TTATAGAA: the binding signal in [1] is 8.31 upbm affinity estimate (log intensity, higher = more binding, comparable within an allelic series); in assay [3], 9.6 upbm affinity estimate (log intensity, higher = more binding, comparable within an allelic series); in [10], 8.38 upbm affinity estimate (log intensity, higher = more binding, comparable within an allelic series).
As for ATTCATGG, the binding signal in assay [11] is 10.2 upbm affinity estimate (log intensity, higher = more binding, comparable within an allelic series); in assay [12], 10.8 upbm affinity estimate (log intensity, higher = more binding, comparable within an allelic series).
Consider ATTTAAAT, for which the binding signal in assay [1] was 8.56 upbm affinity estimate (log intensity, higher = more binding, comparable within an allelic series); in assay [10], 8.68 upbm affinity estimate (log intensity, higher = more binding, comparable within an allelic series).
Regarding GCCTCCAC, the binding signal in assay [11] was 9.56 upbm affinity estimate (log intensity, higher = more binding, comparable within an allelic series); in assay [2], 9.6 upbm affinity estimate (log intensity, higher = more binding, comparable within an allelic series); in [12], 9.59 upbm affinity estimate (log intensity, higher = more binding, comparable within an allelic series); in assay [13] it was 9.61 upbm affinity estimate (log intensity, higher = more binding, comparable within an allelic series); in assay [7], 9.3 upbm affinity estimate (log intensity, higher = more binding, comparable within an allelic series).
CCCGGCCA: the binding signal in assay [11] is 9.5 upbm affinity estimate (log intensity, higher = more binding, comparable within an allelic series); in assay [2] it was 9.65 upbm affinity estimate (log intensity, higher = more binding, comparable within an allelic series); in assay [12], 9.64 upbm affinity estimate (log intensity, higher = more binding, comparable within an allelic series); in [13], 9.63 upbm affinity estimate (log intensity, higher = more binding, comparable within an allelic series); in [7] it was 9.26 upbm affinity estimate (log intensity, higher = more binding, comparable within an allelic series).
On to CTAACAAC, for which the binding signal in [1] is 8.26 upbm affinity estimate (log intensity, higher = more binding, comparable within an allelic series); in assay [3], 9.15 upbm affinity estimate (log intensity, higher = more binding, comparable within an allelic series); in assay [10], 8.24 upbm affinity estimate (log intensity, higher = more binding, comparable within an allelic series).
With ATAAATAA, the binding signal in [1] was 8.6 upbm affinity estimate (log intensity, higher = more binding, comparable within an allelic series); in assay [14], 11.1 upbm affinity estimate (log intensity, higher = more binding, comparable within an allelic series); in [10] it was 8.76 upbm affinity estimate (log intensity, higher = more binding, comparable within an allelic series).
With ATCACAGA, the binding signal in assay [1] was 8.15 upbm affinity estimate (log intensity, higher = more binding, comparable within an allelic series); in [3], 9.21 upbm affinity estimate (log intensity, higher = more binding, comparable within an allelic series); in [10] it was 8.16 upbm affinity estimate (log intensity, higher = more binding, comparable within an allelic series).
On to ATATTTAA, for which the binding signal in assay [1] was 8.67 upbm affinity estimate (log intensity, higher = more binding, comparable within an allelic series); in assay [10], 8.84 upbm affinity estimate (log intensity, higher = more binding, comparable within an allelic series).
For TTAACTAA, the binding signal in [1] was 8.53 upbm affinity estimate (log intensity, higher = more binding, comparable within an allelic series); in assay [10], 8.65 upbm affinity estimate (log intensity, higher = more binding, comparable within an allelic series).
TCTATTAA: the binding signal in assay [11] was 10.7 upbm affinity estimate (log intensity, higher = more binding, comparable within an allelic series).
Consider CAGCACCC, for which the binding signal in assay [1] is 7.8 upbm affinity estimate (log intensity, higher = more binding, comparable within an allelic series); in assay [3] it was 7.73 upbm affinity estimate (log intensity, higher = more binding, comparable within an allelic series); in [6], 7.75 upbm affinity estimate (log intensity, higher = more binding, comparable within an allelic series); in assay [8] it was 7.68 upbm affinity estimate (log intensity, higher = more binding, comparable within an allelic series); in assay [10] it was 7.8 upbm affinity estimate (log intensity, higher = more binding, comparable within an allelic series).
Take ACGTTAGT: the binding signal in assay [1] was 8.16 upbm affinity estimate (log intensity, higher = more binding, comparable within an allelic series); in [3], 9.39 upbm affinity estimate (log intensity, higher = more binding, comparable within an allelic series); in [10], 8.22 upbm affinity estimate (log intensity, higher = more binding, comparable within an allelic series).
For the sequence TATATTAA, the binding signal in [11] was 10.7 upbm affinity estimate (log intensity, higher = more binding, comparable within an allelic series).
With GCGCGAGC, the binding signal in assay [1] was 7.77 upbm affinity estimate (log intensity, higher = more binding, comparable within an allelic series); in assay [3] it was 7.84 upbm affinity estimate (log intensity, higher = more binding, comparable within an allelic series); in assay [6], 7.77 upbm affinity estimate (log intensity, higher = more binding, comparable within an allelic series); in assay [8] it was 7.76 upbm affinity estimate (log intensity, higher = more binding, comparable within an allelic series); in assay [10] it was 7.83 upbm affinity estimate (log intensity, higher = more binding, comparable within an allelic series).
Regarding AGTTACAG, the binding signal in [1] was 8.16 upbm affinity estimate (log intensity, higher = more binding, comparable within an allelic series); in [3] it was 8.82 upbm affinity estimate (log intensity, higher = more binding, comparable within an allelic series); in [10], 8.25 upbm affinity estimate (log intensity, higher = more binding, comparable within an allelic series).
As for CTTTTATA, the binding signal in assay [11] is 10.7 upbm affinity estimate (log intensity, higher = more binding, comparable within an allelic series).
As to GCATTAGA, the binding signal in assay [1] is 8.11 upbm affinity estimate (log intensity, higher = more binding, comparable within an allelic series); in assay [3], 9.95 upbm affinity estimate (log intensity, higher = more binding, comparable within an allelic series); in assay [10], 8.12 upbm affinity estimate (log intensity, higher = more binding, comparable within an allelic series).
AGATTTTA: the binding signal was 8.19 upbm affinity estimate (log intensity, higher = more binding, comparable within an allelic series) in [1]; 9.08 upbm affinity estimate (log intensity, higher = more binding, comparable within an allelic series) in assay [3]; 8.26 upbm affinity estimate (log intensity, higher = more binding, comparable within an allelic series) in [10].
Consider CTCATCAA, for which the binding signal in [1] was 8.12 upbm affinity estimate (log intensity, higher = more binding, comparable within an allelic series); in [3] it was 9.41 upbm affinity estimate (log intensity, higher = more binding, comparable within an allelic series); in [10] it was 8.16 upbm affinity estimate (log intensity, higher = more binding, comparable within an allelic series).
Take CATTTGCC: the binding signal in assay [1] was 7.93 upbm affinity estimate (log intensity, higher = more binding, comparable within an allelic series); in assay [3], 8.86 upbm affinity estimate (log intensity, higher = more binding, comparable within an allelic series); in [10], 7.93 upbm affinity estimate (log intensity, higher = more binding, comparable within an allelic series).
On to TATTATAA, for which the binding signal in assay [1] was 8.66 upbm affinity estimate (log intensity, higher = more binding, comparable within an allelic series); in [10] it was 8.67 upbm affinity estimate (log intensity, higher = more binding, comparable within an allelic series).
As to GTTATGCA, the binding signal in [1] was 8.13 upbm affinity estimate (log intensity, higher = more binding, comparable within an allelic series); in [3] it was 9.19 upbm affinity estimate (log intensity, higher = more binding, comparable within an allelic series); in assay [10] it was 8.22 upbm affinity estimate (log intensity, higher = more binding, comparable within an allelic series).
For the sequence CTCGTTAA, the binding signal in [11] is 10.7 upbm affinity estimate (log intensity, higher = more binding, comparable within an allelic series); in assay [15], 13.1 upbm affinity estimate (log intensity, higher = more binding, comparable within an allelic series); in assay [12] it was 12.1 upbm affinity estimate (log intensity, higher = more binding, comparable within an allelic series); in assay [13], 12 upbm affinity estimate (log intensity, higher = more binding, comparable within an allelic series).
CATTTATA: the binding signal in [11] is 10.7 upbm affinity estimate (log intensity, higher = more binding, comparable within an allelic series).
On to ATAGCAAT, for which the binding signal in [11] was 10.2 upbm affinity estimate (log intensity, higher = more binding, comparable within an allelic series); in [12], 10.7 upbm affinity estimate (log intensity, higher = more binding, comparable within an allelic series).
In the case of ATTAGTTA, the binding signal in assay [1] is 8.55 upbm affinity estimate (log intensity, higher = more binding, comparable within an allelic series); in assay [10], 8.67 upbm affinity estimate (log intensity, higher = more binding, comparable within an allelic series).
In the case of AATCATTC, the binding signal in assay [1] is 8.14 upbm affinity estimate (log intensity, higher = more binding, comparable within an allelic series); in assay [3], 10 upbm affinity estimate (log intensity, higher = more binding, comparable within an allelic series); in [10] it was 8.17 upbm affinity estimate (log intensity, higher = more binding, comparable within an allelic series).
